Values joined by “and” are separate entries in the source; they are usually repeats but may differ in a detail not shown here. Equal entries are not always repeated. About 2,000 (36%) of roughly 5,500 compounds were called active. Not shown: some 18% with an inconclusive outcome. Rule as the data show it: active = normalized growth mostly below about 0.91 (no sharp cut-off); inconclusive = no clear call, values can overlap the other calls; inactive = mostly above about 0.92. This is one part of the list.
Experiment: chemical genetic growth profiling, strain panel (AID 1159580);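 also: tested at 20 µM; growth read once vehicle control cultures reached saturation at 30 °C; 1 = growth at the plate median or of vehicle wells; lower values mean less growth of the strain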
Settings: growth OD

Measured: normalized growth

COc1ccc2c(c1OC)OC[C@@H](c1ccc(OC)c(OC)c1OC)C2
inactive: S. cerevisiae deletion strains, locus YAL013W, strain DEP1, stronger effect = lower value 1.01 | S. cerevisiae deletion strains, locus YBR021W, strain FUR4, stronger effect = lower value 0.972 | S. cerevisiae deletion strains, locus YBR229C, strain ROT2, stronger effect = lower value 1 | S. cerevisiae deletion strains, locus YCL029C, strain bik1, stronger effect = lower value 1.01 | S. cerevisiae deletion strains, locus YDL035C, strain GPR1, stronger effect = lower value 1.01 | S. cerevisiae deletion strains, locus YDL074C, strain BRE1, stronger effect = lower value 0.999 | S. cerevisiae deletion strains, locus YDL101C, strain DUN1, stronger effect = lower value 1.01 | S. cerevisiae deletion strains, locus YDL134C, strain PPH21, stronger effect = lower value 0.999 | S. cerevisiae deletion strains, locus YDL185W, strain tfp1, stronger effect = lower value 1.02 | S. cerevisiae deletion strains, locus YDL192W, strain arf1, stronger effect = lower value 1.01 | S. cerevisiae deletion strains, locus YDR101C, strain arx1, stronger effect = lower value 1 | S. cerevisiae deletion strains, locus YDR162C, strain NBP2, stronger effect = lower value 1 | S. cerevisiae deletion strains, locus YDR318W, strain mcm21, stronger effect = lower value 1.03 | S. cerevisiae deletion strains, locus YDR388W, stronger effect = lower value 1.01 | S. cerevisiae deletion strains, locus YDR502C, strain sam2, stronger effect = lower value 0.996 | S. cerevisiae deletion strains, locus YEL061C, strain CIN8, stronger effect = lower value 1.01 | S. cerevisiae deletion strains, locus YER110C, stronger effect = lower value 1 | S. cerevisiae deletion strains, locus YER155C, strain BEM2, stronger effect = lower value 1.01 | S. cerevisiae deletion strains, locus YER167W, strain BCK2, stronger effect = lower value 1.03 | S. cerevisiae deletion strains, locus YGL078C, strain dbp3, stronger effect = lower value 1 | S. cerevisiae deletion strains, locus YGL086W, strain mad1, stronger effect = lower value 0.994 | S. cerevisiae deletion strains, locus YGL248W, strain PDE1, stronger effect = lower value 1.01 | S. cerevisiae deletion strains, locus YGR078C, strain PAC10, stronger effect = lower value 0.998 | S. cerevisiae deletion strains, locus YGR135W, strain pre9, stronger effect = lower value 0.999 | S. cerevisiae deletion strains, locus YGR252W, strain gcn5, stronger effect = lower value 0.976 | S. cerevisiae deletion strains, locus YHR030C, strain SLT2, stronger effect = lower value 1.02 and 1.03 | S. cerevisiae deletion strains, locus YHR079C, strain IRE1 (second series), stronger effect = lower value 1.01 | S. cerevisiae deletion strains, locus YHR079C, strain IRE1, stronger effect = lower value 1.02 | S. cerevisiae deletion strains, locus YHR094C, strain hxt1, stronger effect = lower value 1.01 | S. cerevisiae deletion strains, locus YHR129C, strain ARP1, stronger effect = lower value 1.02 | S. cerevisiae deletion strains, locus YHR200W, strain rpn10, stronger effect = lower value 1.01 | S. cerevisiae deletion strains, locus YIL066C, strain RNR3, stronger effect = lower value 1.01 | S. cerevisiae deletion strains, locus YIL073C, strain SPO22, stronger effect = lower value 1.03 | S. cerevisiae deletion strains, locus YIL125W, strain kgd1, stronger effect = lower value 1 | S. cerevisiae deletion strains, locus YIR030C, strain dcg1, stronger effect = lower value 1.01 | S. cerevisiae deletion strains, locus YJL095W, strain BCK1, stronger effect = lower value 0.998 and 1.04 | S. cerevisiae deletion strains, locus YJL134W, strain LCB3, stronger effect = lower value 1.01 | S. cerevisiae deletion strains, locus YJL168C, strain set2, stronger effect = lower value 1.01 | S. cerevisiae deletion strains, locus YJL187C, strain SWE1 (second series), stronger effect = lower value 1 | S. cerevisiae deletion strains, locus YJR043C, strain POL32, stronger effect = lower value 1.02 | S. cerevisiae deletion strains, locus YJR066W, strain TOR1, stronger effect = lower value 0.983 | S. cerevisiae deletion strains, locus YKL009W, strain mrt4, stronger effect = lower value 1.01 | S. cerevisiae deletion strains, locus YKL068W, stronger effect = lower value 1 | S. cerevisiae deletion strains, locus YKL085W, strain MDH1 (second series), stronger effect = lower value 0.993 | S. cerevisiae deletion strains, locus YKL085W, strain MDH1, stronger effect = lower value 0.993 | S. cerevisiae deletion strains, locus YKL190W, strain CNB1, stronger effect = lower value 1.01 | S. cerevisiae deletion strains, locus YKR001C, strain vps1, stronger effect = lower value 1 | S. cerevisiae deletion strains, locus YLR039C, strain RIC1, stronger effect = lower value 1.13 | S. cerevisiae deletion strains, locus YLR058C, strain SHM2, stronger effect = lower value 1 | S. cerevisiae deletion strains, locus YLR102C, strain apc9, stronger effect = lower value 1.02 | S. cerevisiae deletion strains, locus YLR113W, strain HOG1, stronger effect = lower value 0.939 | S. cerevisiae deletion strains, locus YLR262C, strain YPT6, stronger effect = lower value 1.14 | S. cerevisiae deletion strains, locus YLR268W, strain sec22, stronger effect = lower value 0.996 | S. cerevisiae deletion strains, locus YLR330W, strain CHS5, stronger effect = lower value 1.01 | S. cerevisiae deletion strains, locus YLR342W, strain FKS1 (second series), stronger effect = lower value 1.04 | S. cerevisiae deletion strains, locus YLR371W, strain rom2, stronger effect = lower value 1.01 | S. cerevisiae deletion strains, locus YLR418C, strain cdc73, stronger effect = lower value 0.988 | S. cerevisiae deletion strains, locus YML016C, strain PPZ1, stronger effect = lower value 1.02 | S. cerevisiae deletion strains, locus YML032C, strain rad52, stronger effect = lower value 1.02 | S. cerevisiae deletion strains, locus YML124C, strain tub3, stronger effect = lower value 1 | S. cerevisiae deletion strains, locus YMR078C, strain ctf18, stronger effect = lower value 1 | S. cerevisiae deletion strains, locus YMR223W, strain ubp8, stronger effect = lower value 0.999 | S. cerevisiae deletion strains, locus YMR263W, strain SAP30, stronger effect = lower value 0.996 | S. cerevisiae deletion strains, locus YMR307W, strain GAS1, stronger effect = lower value 0.927 | S. cerevisiae deletion strains, locus YNL067W, strain RPL9B, stronger effect = lower value 1.01 | S. cerevisiae deletion strains, locus YNL183C, strain NPR1, stronger effect = lower value 0.97 | S. cerevisiae deletion strains, locus YNL233W, strain BNI4, stronger effect = lower value 0.997 | S. cerevisiae deletion strains, locus YNL250W, strain rad50, stronger effect = lower value 0.998 | S. cerevisiae deletion strains, locus YNL271C, strain bni1, stronger effect = lower value 0.999 | S. cerevisiae deletion strains, locus YNL298W, strain CLA4, stronger effect = lower value 0.998 | S. cerevisiae deletion strains, locus YNL307C, strain MCK1, stronger effect = lower value 1.04 | S. cerevisiae deletion strains, locus YNL322C, strain KRE1, stronger effect = lower value 1.01 | S. cerevisiae deletion strains, locus YNR052C, strain pop2, stronger effect = lower value 1.02 | S. cerevisiae deletion strains, locus YOL012C, strain htz1 1.06 | S. cerevisiae deletion strains, locus YOL147C, strain pex11, stronger effect = lower value 1 | S. cerevisiae deletion strains, locus YOR061W, strain CKA2, stronger effect = lower value 1.01 | S. cerevisiae deletion strains, locus YOR069W, strain VPS5, stronger effect = lower value 1.01 | S. cerevisiae deletion strains, locus YOR136W, strain idh2, stronger effect = lower value 1.01 | S. cerevisiae deletion strains, locus YOR144C, strain elg1, stronger effect = lower value 1 | S. cerevisiae deletion strains, locus YOR184W, strain ser1, stronger effect = lower value 0.976 | S. cerevisiae deletion strains, locus YOR231W, strain MKK1, stronger effect = lower value 1.06 | S. cerevisiae deletion strains, locus YOR316C, strain cot1, stronger effect = lower value 1.01 | S. cerevisiae deletion strains, locus YPL241C, strain CIN2, stronger effect = lower value 1.01 | S. cerevisiae deletion strains, locus YPL256C, strain CLN2, stronger effect = lower value 1.06 | S. cerevisiae deletion strains, locus YPR119W, strain clb2, stronger effect = lower value 1 | S. cerevisiae deletion strains, locus YPR141C, strain kar3, stronger effect = lower value 1.02 | S. cerevisiae deletion strains, locus YPR163C, strain tif3, stronger effect = lower value 1.01 | S. cerevisiae deletion strains, locus YPR167C, strain met16, stronger effect = lower value 1.01 | S. cerevisiae deletion strains, strain wtn01, stronger effect = lower value 1.02 | S. cerevisiae strains, strain wild type, stronger effect = lower value 1.01

Reference: PubChem BioAssay AID1159580 (chemical genetic matrix, 2015)
